Screen size: about 69,000 compounds; about 8,600 (12%) showed an effect of 50% or more. For the sample, strong results were picked, then their nearest neighbours and some compounds at random.

In this assay the test system is Plasmodium berghei. The experiment in a line: Screen against P. berghei liver stage (PbLuc), transformed with Luciferase, at 10uM. It counts as functional, HepG2. The conditions noted are these: tested at 10 uM.
Consider `COCCC1(C(=O)O)CCCN(Cc2ccccc2OCCO)C1` (stereo not drawn), for which the INHIBITION stood at 3.48%.

For `Cc1ccoc1C(=O)NC1CCN(Cc2ccccc2F)CC1`, the INHIBITION is 44.1%.

`CC(C)CC(=O)NCC(O)c1c(F)cccc1F` (stereo not drawn): the INHIBITION was 21.8%.

`Cc1ncc(CO)c(CN2CCCC2c2nc3c(C)cccc3[nH]2)c1O` (stereo not drawn): the INHIBITION came to -125%.

In the case of `O=C(NCC[S+]([O-])Cc1ccccc1)c1ccc2[nH]c(=O)[nH]c2c1` (stereo not drawn), the INHIBITION was 35.2%.

For the compound `c1cnn(CC2CCCCN2Cc2nc(-c3ccsc3)no2)c1` (stereo not drawn), the INHIBITION was 0.914%.

`COCCn1cc(NC(=O)NC(C)c2ccc(Cl)s2)cn1` (stereo not drawn): the INHIBITION stood at -6.04%.

In the case of `CC1CCCCN1S(=O)(=O)NCCNC(=O)c1ncccc1O` (stereo not drawn), the INHIBITION is recorded as -27.3%.

Take `Cc1nn(C)c(N(C)C)c1CNC(C)COc1ccc(F)cc1F` (stereo not drawn): the INHIBITION turned out to be -41.6%.

Turning to `Oc1cc(-c2ccccn2)nc(C2CCN(Cc3ccncc3)CC2)n1`, the INHIBITION is reported as -44.8%.

With `Cc1nc2cc(F)ccc2cc1C(=O)N1CCN(CC(C)O)CC1` (stereo not drawn), the INHIBITION is reported as -11.5%.

`O=C1N(Cc2ccc(F)cc2)CCCC12CCN(C1CCSCC1)C2` (stereo not drawn): the INHIBITION is on record as 33.3%.

As to `CC(O)c1cn(Cc2ccccc2)nn1` (stereo not drawn), the INHIBITION was -1.84%.

On to `CCOCC1c2c(ncn2C(C)C)CCN1C(C)C` (stereo not drawn), for which the INHIBITION is given as 10.5%.

On to `CC(C)(C)c1nc(NS(=O)(=O)c2ccccc2F)no1`, for which the INHIBITION is on record as 82.2%.

Take `Cc1cc(NC(=O)CNC2CCc3nc(C(C)C)nn3C2)no1` (stereo not drawn): the INHIBITION was -7.31%.

For `CC/N=c1\nc(NCC)nc2n1C(O)(Nc1cc(Cl)ccc1Cl)CS2` (stereo not drawn), the INHIBITION amounted to 56%.

With `COCC(=O)N1Cc2nccn2CC(Cn2ncccc2=O)C1` (stereo not drawn), the INHIBITION is 19.4%.

For the compound `Cc1cnn(C2CCCN(C(=O)c3cc[nH]n3)C2)c1` (stereo not drawn), the INHIBITION is 64.6%.

With `O=C(c1ccc[nH]1)N1CCCC1c1nc(-c2ccccc2)n[nH]1` (stereo not drawn), the INHIBITION is on record as -1.76%.

Consider `CN(C)C1CC2(CCN(C(=O)C3(C#N)CC3)CC2)c2ccccc21` (stereo not drawn), for which the INHIBITION turned out to be 57.5%.

For the compound `COc1cccc2cc(CNC(=O)N3CCS(=O)(=O)CC3)oc12`, the INHIBITION is reported as 23.5%.

Take `O=C(CCN1C[C@H]2CC[C@@H]1C2)N1CCN(c2cccc(Cl)c2)C(=O)C1`: the INHIBITION was determined as -6.94%.

`COc1cccc2c1ccn2CCNC(C)=O`: the INHIBITION turned out to be 21%.

Turning to `CNS(=O)(=O)CC(=O)N(Cc1c(F)cccc1F)C1CCCC1`, the INHIBITION is given as -5.59%.

`CN(C)C(=O)N1CCC2(CC1)C(c1cnn(C)c1)CC(=O)N2C` (stereo not drawn): the INHIBITION is 39.2%.

Regarding `CC(=O)N1CCc2c(nc(N(C)C)nc2N(C)CC2CCCO2)C1` (stereo not drawn), the INHIBITION was found to be 41.4%.

In the case of `O=C1N(CC2CC2)CCC12CCN(CC1CC1)CC2`, the INHIBITION is listed as 21.7%.

As to `CC(CN1CCOCC1)NC(=O)Nc1cccnc1-n1cccn1` (stereo not drawn), the INHIBITION is on record as -31.1%.

For the compound `O=C(c1cnc(-c2cnccn2)s1)N1CCCC1Cn1cccn1` (stereo not drawn), the INHIBITION is recorded as -21.5%.

As for `CN(C)c1cccc(C(=O)Nc2cn(C)c(=O)n(C)c2=O)c1`, the INHIBITION turned out to be 31.2%.

As to `Cc1nsc(C(=O)NCCc2ccc(S(N)(=O)=O)cc2)n1`, the INHIBITION is reported as 69.5%.

Regarding `Cc1ccc(C(CNC(=O)Cc2nc3ncccn3n2)N(C)C)cc1` (stereo not drawn), the INHIBITION is listed as 56.8%.

For `O=C1CCCC2=C1C(c1ccco1)C1C(=O)NN=C1N2` (stereo not drawn), the INHIBITION stood at 36.3%.

Take `O=C(O)CNC(=O)Cc1csc(-c2ccccc2F)n1`: the INHIBITION came out at 32.8%.

Consider `COc1ccc(CN2C[C@@H]3OCCN(CCN(C)C)[C@@H]3C2)cc1`, for which the INHIBITION is on record as 26.4%.

Consider `Cc1ccc(CN2CCN(Cc3cc(C)n[nH]3)CC2CCO)cc1` (stereo not drawn), for which the INHIBITION was -0.529%.

For the compound `Cc1nc(CN2CCC(C(=O)O)(n3ccc(-c4ccco4)n3)CC2)co1`, the INHIBITION is on record as 5.14%.

For the compound `COCCN(Cc1cccc(O)c1)CC1CC1`, the INHIBITION was found to be 45.2%.

`O=C(NCc1cncc2c1CCN(C1CCOC1)C2)c1ccco1` (stereo not drawn): the INHIBITION is reported as 0.71%.

On to `Cc1nc(C2CCCN(C(=O)C3=NN(C(C)C)C(=O)CC3)C2)no1` (stereo not drawn), for which the INHIBITION was found to be 58.3%.

Regarding `CCn1cnnc1CNC(=O)N1CCC(O)CC1`, the INHIBITION is 17.4%.

On to `Cn1ncc2c1C(COCC1CC1)CN(Cc1ccoc1)C2` (stereo not drawn), for which the INHIBITION is reported as 35.8%.

As for `NC(=O)C1=NC2=NS(=O)(=O)c3ccccc3N2N1Cc1ccc(Br)cc1`, the INHIBITION is reported as 1.96%.

With `Cn1nc(COc2cncnc2)c2c1CCN(Cc1ccco1)C2`, the INHIBITION is 63.5%.

In the case of `Cc1ccc(CNC(=O)CN(C)CC2CCN(CCO)CC2)s1`, the INHIBITION was found to be 53.8%.

Turning to `CC(O)CN1CCN(C(=O)c2ccn(-c3ccccc3Cl)n2)CC1` (stereo not drawn), the INHIBITION was -12.2%.

`CCc1c(C)nc(C2CCCN2C(=O)c2cc(C)no2)nc1O` (stereo not drawn): the INHIBITION was 30.4%.

Take `CNc1cc(N2CCCC2CNCc2csc(C(C)C)n2)ncn1` (stereo not drawn): the INHIBITION is given as 46.2%.

Consider `CCN(CC)c1ccc2ccc(C(=O)N(C)C)cn12`, for which the INHIBITION came to 57.1%.

Take `CCc1cc(=O)[nH]c(-c2ccc(NC(C)CN3CCOCC3)nc2)n1` (stereo not drawn): the INHIBITION is -33.9%.

With `Cc1ccn2ncc(C(=O)N3CCCC(n4ccnc4C)C3)c2n1` (stereo not drawn), the INHIBITION is reported as -31.5%.

For `CC(C)c1cc(C(=O)N2CCCC(n3cncn3)C2)n[nH]1` (stereo not drawn), the INHIBITION is 15.6%.

Take `O=C(O)C1(Oc2cccc(F)c2)CCN(C2CCOCC2)CC1`: the INHIBITION was -15.2%.

With `CCc1nc(C2CCCN2CCCc2nc3ccccc3o2)no1` (stereo not drawn), the INHIBITION was 62.6%.

As to `O=C(CNc1cc(F)ccc1OCC1CCCO1)N1CCOCC1` (stereo not drawn), the INHIBITION was 19.5%.

In the case of `COC1CN(C(=O)COC(C)=O)CCC(=O)N(C)c2ccccc21` (stereo not drawn), the INHIBITION turned out to be 20.7%.

For the compound `CN(C)C(=O)CC1CC2(CCN(CC3CC3)CC2)c2cc(F)ccc21` (stereo not drawn), the INHIBITION worked out at 35.3%.

Take `Cc1cc(N(C)CCCn2cccn2)nc(-c2cccnc2)n1`: the INHIBITION is recorded as -37.2%.

In the case of `Cc1nccn1CC1CCCN1S(=O)(=O)Cc1cccc(F)c1` (stereo not drawn), the INHIBITION is given as -7.35%.

For the compound `Cc1cnc(-c2cccc(-c3ccn(CCCO)n3)c2)nc1N(C)C`, the INHIBITION is 26.8%.

For `CC(C)n1cnc2ccc(NC(=O)CCCn3cccn3)cc2c1=O`, the INHIBITION amounted to -5.38%.

Consider `CCOCCS(=O)(=O)c1nnc(NCCOC)s1`, for which the INHIBITION is given as 12.2%.

Regarding `O=C(CCN1CCOC1=O)Nc1cnn(-c2ccccc2Cl)c1`, the INHIBITION is 13.3%.

Consider `Cn1cnc2cc(C(=O)NS(=O)(=O)CC3CCCC3)ccc21`, for which the INHIBITION is -20.6%.

In the case of `CC(=O)c1ccc(-n2c(C)cn(CCS(C)(=O)=O)c2=O)cc1`, the INHIBITION is 55.6%.

Regarding `Cc1ncc2c(n1)CN(c1ncnc3[nH]ccc13)CC2`, the INHIBITION was 17.8%.

On to `O=C(c1ccncc1)N1CCCC(c2cc(C(F)F)n3ncnc3n2)C1` (stereo not drawn), for which the INHIBITION is 35.2%.

The values above are taken from ChEMBL document CHEMBL4513216, “Probing the Open Global Health Chemical Diversity Library for Multistage-Active Starting Points for Next-Generation Antimalarials” (ACS Infect Dis, 2020).
